# According to the supplement of paper PMC6555819:
# Assays:
# Assay in all cases: PBM binding z-score (relative to random genomic background probes); higher = stronger binding; sequences stand for … in GC…GCGATTGACAGCGTAGAATGAAGG
# [1] = system: FXR:RXRa (NR concentration 270 nM, RXRa partner concentration 90 nM)
# Procedure, shortened: (§1)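 The probes on custom Agilent 4×180K protein-binding microarrays were double-stranded, with 34-nt variable regions bearing direct-repeat seeds, single-nucleotide variants, half-site ablations and random human genomic background sequences. Incubation lasted 1 h with ligand-free nuclear receptor dimers in PBS pH 7.4, 2% milk, 0.02% Triton X-100, 1 mM DTT, 0.2 mg/mL BSA and 0.4 mg/ml salmon testes DNA. Antibodies against each partner (one per run) detected bound dimers, and fluorescence scans were regression-normalized. Binding z-scores take the random background probes as reference.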
# [2] = system: LXRa:RXRa (NR concentration 270 nM, RXRa partner concentration 90 nM)
# Procedure, shortened: as §1
# [3] = system: LXRa homodimer (NR concentration 270 nM)
# Procedure, shortened: as §1
# [4] = system: LXRb:RXRa (NR concentration 270 nM, RXRa partner concentration 90 nM)
# Procedure, shortened: as §1
# [5] = system: LXRb homodimer (NR concentration 270 nM)
# Procedure, shortened: as §1
# [6] = system: PPARa:RXRa (NR concentration 270 nM, RXRa partner concentration 90 nM)
# Procedure, shortened: as §1
# [7] = system: PPARg:RXRa (NR concentration 180 nM, RXRa partner concentration 90 nM)
# Procedure, shortened: as §1
# [8] = system: PPARg:RXRa 270nM:90nM, anti-RXR (NR concentration 270 nM, RXRa partner concentration 90 nM)
# Procedure, shortened: as §1
# [9] = system: PPARg:RXRa 30nM:10nM, anti-RXR (NR concentration 30 nM, RXRa partner concentration 10 nM)
# Procedure, shortened: as §1
# [10] = system: PPARg:RXRa 90nM:30nM, anti-RXR (NR concentration 90 nM, RXRa partner concentration 30 nM)
# Procedure, shortened: as §1
Sequence,PBM binding z-score [1],PBM binding z-score [2],PBM binding z-score [3],PBM binding z-score [4],PBM binding z-score [5],PBM binding z-score [6],PBM binding z-score [7],PBM binding z-score [8],PBM binding z-score [9],PBM binding z-score [10]
CCTTACGGGGCACGAGGTTATAGCACGACGAGCG,0.567,0.879,-0.304,0.509,-0.823,2.26,2.22,2.19,0.265,1.49
GATAGAGGGTCAAGGCCAGAGTACGCGTATTGAT,5.49,3.11,-0.2,2.76,-0.344,4.99,4.72,4.24,1.61,4.04
CGTCCAAGGTCGGAGAGGTCAGTGAATGCCGAGT,2.9,3.06,1.09,2.53,-0.761,3.1,0.524,2.01,0.133,1.16
CCGAGTAGGTTATGGGGCATTCTGGCAACGGTGA,0.393,0.413,-0.113,0.625,-0.33,2.14,3.38,4.15,2.03,3.6
TCTTGTAGATCAGCAGGGTAAGAAAGCTGGCCAA,-0.168,-0.124,-0.627,-0.0454,-0.559,0.26,-0.512,1.17,2.55,1.82
CCGAGTAGGTTATGGGACATTCAGGCAACGGTGA,0.111,0.356,0.00939,0.277,0.141,0.923,1.53,2.35,0.542,1.74
GAAACGAGGGCAAAGTTGATAGCATCTGTCGACG,1.38,1.27,-0.429,1.02,-0.45,4.4,7.78,7.51,7.45,8.19
AATACAGGGTCACTAGCCCAGAGTAGGTACGAAT,5.41,4.89,1.13,3.8,0.946,5.41,5.91,5.2,2.09,4.01
GCTCGGAGGACAGGGTCAGAGCTTTGTCCGTAGA,1.13,0.858,-0.746,0.906,-1.08,2.62,-0.204,0.469,-0.854,0.00374
GCTAGCAGGCCATTTGGGTCACTCTATGACGGGC,0.0268,-0.16,-0.53,-0.351,-0.817,0.925,0.594,0.327,-0.547,-0.167
GCAGACAGGTGAAACGCAGGTATCTCAGGGTGGC,-0.22,-0.184,-0.68,-0.253,-1.19,0.544,0.481,0.0316,-0.675,-0.473
ATATGTAGGTTATCGGGTAATTCAGTTTGCGCAT,0.917,1.31,1.01,1.33,0.955,3.5,5.49,5.19,2.91,4.5
AGAACGAGGGCACGCTGAGTTGATTGCAGAGTAG,0.793,0.4,-0.818,-0.114,-1.35,1.94,1.71,1.83,0.402,1.15
TAGCCTAGGTCATGGGCTAGTATACCACGCGAAC,4.37,3.22,-0.104,1.86,-0.806,4.16,3.61,3.3,0.951,2.07
GCTATTAGTTGAACGGGCAACCGAATGATTCTCG,-0.438,-0.312,-0.165,-0.485,-0.496,-0.347,0.352,0.00975,-0.295,-0.0379
GCGACTGGGGCAAAGCAGGTTACCATTAGGTTGG,0.209,-0.0636,-0.502,0.31,-0.906,1.4,1.11,1.39,-0.263,0.675
TCATATAGGTAAATGGTGAAAGTCGGTGTGGTAA,0.818,1.03,0.217,0.846,-0.047,1.6,1.54,3.44,4.15,3.96
ATCTCTAGGTAAGACTCAGTTCAGTTAAGAACGC,0.593,0.555,0.553,0.321,1.02,0.229,0.0463,0.424,0.445,0.237
ACTATCAGGCCAAGTTTGGGTCACTCAAACAAAG,0.363,0.344,-0.188,0.871,0.576,1.51,0.155,0.318,-0.0574,0.171
TCGAGTAGGCTACCAATGGGGCATTCAGCTTTCT,-0.523,-0.102,-1.06,-0.127,-1.18,0.0161,-0.358,0.198,1.19,0.625
TCATATAGGTAATGGTGAAAGTCGAACGATATGA,-0.32,0.417,-0.0652,0.263,-0.188,1.22,1.43,2.42,3.89,3.12
TCTCGTTGGTCACGGAGGTCACACACGACGGGTA,3.3,3.62,1.88,3.75,1.11,3.85,2.5,3.71,2.93,3.47
GGAACGAGGGCAAAGTTGATGGCATCTGTCGACG,1.36,1.13,-0.0159,0.949,-0.264,4.09,6.37,6.89,5.45,6.81
TTACCAAGGTGAGCTGAGGTCGATGATCCAACTC,2.13,0.545,-0.604,0.0564,-1.26,1.2,0.288,0.701,-0.265,0.0498
CGTCAACGTTCAAGGTAACGTAACAGAAAGCAGC,-0.152,-0.339,-0.374,-0.129,-0.566,-0.0131,0.721,-0.237,-0.128,-0.193
